Results on 13 compounds are retold here after PubChem BioAssay (NCI).

Holding throughout (assay): NCI-60 one-dose screen, 48 h (100 = growth as untreated, 0 = no growth, -100 = all killed)
Holding throughout (conditions): 10 µM unless noted

In assay [1] the test system is NCI-H23 lung.
In assay [2] the test system is NCI-H226 lung.
Assay [3] deals with NCI-H322M lung.
For assay [4], the system named is HOP-62 NSCLC.
Assay [5] deals with NCI-H460 lung.
Assay [6] has as its system HOP-92 NSCLC.
Assay [7] has as its system NCI-H522 lung.
Assay [8] concerns A549/ATCC NSCLC.
Assay [9] concerns 786-0 renal.
The subject of assay [10] is COLO 205 colon.

The panel holds about 83,000 compounds, 20% with a hit somewhere; the sample as a whole holds those more often.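 Single-concentration screen, 48 h exposure, 96-well plates. Endpoint: percent growth. Below 10 = active.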 Values without a mark were called inactive. Activity calls are given as the source filed them.

Turning to `CCOc1ccc2sc(NS(=O)(=O)c3ccc(N)cc3)nc2c1`, the growth was 104% in assay [1]; 94.7% in assay [2]; 109% in [3]; 100% in [4]; 104% in assay [5]; 94% in assay [6]. Also, the growth in [7] was 115%; in [8] it was 112%; in assay [9], 115%; in assay [10], 103%.

Regarding `CCCCCC1CCCCN1C(=O)OCCCC` (stereo not given), the growth in assay [1] was 62%; in assay [2], 87.5%; in assay [3], 103%; in [4], 122%; in [5] it was 99.9%; in assay [6] it was 113%. Besides, the growth was 32% in assay [7], 114% in assay [8], 104% in assay [9] and 111% in assay [10].

As to `c1coc2occoc=2o1`, the growth in [1] was 104%; in assay [2], 97.2%; in assay [3] it was 110%; in assay [4] it was 94.7%; in assay [5], 113%; in assay [6], 85.8%. Besides, the growth in assay [7] is 91.7%; in assay [8], 97%; in [9], 102%; in assay [10] it was 122%.

With `O=C(N=c1n(-c2ccccc2)nc2n1CCN2C1=NCCN1)c1ccc(Cl)cc1`, the growth is 86.9% in [1]; 93.3% in [2]; 91.2% in assay [3]; 91.6% in assay [4]; 77.3% in assay [5]; 61% in assay [6]. The growth in [7] is 95.9%; in assay [8] it was 83.4%; in assay [9], 104%; in [10], 62.2%.

On to `CCC(Br)(CC)C(=O)c1ccc(OCC(=O)O)c(Cl)c1Cl`, for which the growth in [1] is 103%; in assay [2] it was 87.4%; in assay [3], 112%; in [4] it was 119%; in [5], 96%; in assay [6] it was 102%. Also, the growth is 82.1% in assay [7], 91.5% in [8], 117% in [9] and 108% in assay [10].

For the compound `CCOC(=O)c1nn(C2CCCCO2)c2ccc(NS(=O)(=O)c3ccc(C)cc3)cc12` (stereo not given), the growth in [1] was 100%; in assay [2], 102%; in assay [3] it was 104%; in assay [4] it was 101%; in assay [5], 99.4%; in [6] it was 96.4%. Further, the growth in [7] is 98%; in [8] it was 95.1%; in [9], 94.4%; in assay [10], 121%.

For the compound `Nc1cc(C(=O)O)[nH]c(=S)n1`, the growth in [1] was 95.2%; in [2], 95.2%; in [3] it was 98.1%; in [4] it was 106%; in assay [5] it was 105%; in [6], 67.7%. For the same compound, the growth in [7] is 96.7%; in [8], 98.5%; in [9] it was 100%; in assay [10], 112%.

In the case of `CC(C)C1=NOC(=O)C1=Cc1cn(-c2cccnc2)nc1-c1ccccc1`, the growth was 107% in assay [1]; 106% in assay [2]; 100% in [3]; 100% in assay [4]; 103% in assay [5]; 92.6% in assay [6]. For the same compound, the growth in [7] is 82.7%; in assay [8] it was 94.8%; in assay [9] it was 82.2%; in assay [10] it was 107%.

Regarding `Cn1cc(-c2noc(C(=O)c3cn(C)c4ncccc34)n2)c2ccccc21`, the growth in [1] is 92.3%; in [2], 89.4%; in assay [3], 95.5%; in assay [4] it was 95%; in [5], 99.3%; in assay [6], 41.4%. The growth in assay [7] is 81.1%; in assay [8], 100%; in assay [9], 94.5%; in [10] it was 99.8%.

`CCOC(=O)/C(C#N)=C(\C)CCc1ccccc1`: the growth is 91.8% in assay [1]; 102% in [2]; 102% in assay [3]; 84.8% in [4]; 105% in assay [5]; 81.5% in [6]. The growth in assay [7] is 86.1%; in assay [8], 90.3%; in assay [9], 90.1%; in assay [10] it was 132%.

In the case of `CCN=Cc1c(O)c(O)c(C(C)C)c2cc(C)c(-c3c(C)cc4c(C(C)C)c(O)c(O)c(C=NCC)c4c3O)c(O)c12`, the growth in assay [1] is 24.9%; in assay [2], 80.4%; in assay [3], 48.3%; in assay [4] it was 51.3%; in [5], 26%; in assay [6], 16.3%. The growth in assay [7] was 43.3%; in assay [8] it was 27.2%; in assay [9] it was 72.5%; in [10] it was 7.89% (active).

In the case of `CC(C)C1=NOC(=O)C1=Cc1cn(-c2ccccc2)nc1-c1ccccc1`, the growth in assay [1] was 98%; in [2], 95.2%; in assay [3], 91%; in [4], 99.8%; in [5], 85.2%; in [6], 85.2%. Besides, the growth is 68.7% in assay [7], 88.8% in assay [8], 72.9% in [9] and 110% in [10].

Regarding `CC(C)=CCC[C@](C)(O)[C@H]1CC[C@]2(C)[C@@H]1CC[C@@H]1[C@@]3(C)CC/C(=N/O)C(C)(C)[C@@H]3CC[C@]12C`, the growth was -56.9% [100 µM] (active) in assay [1]; 11.3% [100 µM] in assay [2]; -1.07% [100 µM] (active) in [3]; -50.9% [100 µM] (active) in assay [4]; -7.45% [100 µM] (active) in assay [5]; -62% [100 µM] (active) in assay [6]. The growth in assay [7] is -28.9% [100 µM] (active); in [8], -70.4% [100 µM] (active); in assay [9], -21.1% [100 µM] (active); in [10], -43.5% [100 µM] (active).
